PubChem BioAssay AID1645887 (National Center for Advancing Translational Sciences (NCATS), 2021)
Values joined by “and” are separate entries in the source; they are usually repeats but may differ in a detail not shown here. Equal entries are not always repeated. Out of some 16,000 compounds screened, about 40 (0.2%) were called active. Inconclusive results (about 1%) are left out. This excerpt belongs to a sample that is enriched for actives. More than one record can exist for a structure, and the calls need not agree. A number with no mark means an inactive call. Calls come from the whole dose curve; as a rule, active = well fitted activation curve with a large enough effect; inconclusive = small, poorly fitted or top-dose-only effect, or another doubt; inactive = no such curve, though single readings can be large or run the other way.

target: Rap guanine nucleotide exchange factor 4 (Homo sapiens) (UniProt Q8WZA2); assay: Validation qHTS for agonist of cAMP-regulated guanine nucleotide exchange factor 4 (EPAC2); details: EPAC2 Rap1B BODIPY-GDP exchange, fluorescence; activation: stronger effect = higher value;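 for activation: exchange makes BODIPY-GDP fluorescence drop when released from Rap1B; series mostly up to about 150 µM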
Sequence (Q8WZA2 whole entry, looked up): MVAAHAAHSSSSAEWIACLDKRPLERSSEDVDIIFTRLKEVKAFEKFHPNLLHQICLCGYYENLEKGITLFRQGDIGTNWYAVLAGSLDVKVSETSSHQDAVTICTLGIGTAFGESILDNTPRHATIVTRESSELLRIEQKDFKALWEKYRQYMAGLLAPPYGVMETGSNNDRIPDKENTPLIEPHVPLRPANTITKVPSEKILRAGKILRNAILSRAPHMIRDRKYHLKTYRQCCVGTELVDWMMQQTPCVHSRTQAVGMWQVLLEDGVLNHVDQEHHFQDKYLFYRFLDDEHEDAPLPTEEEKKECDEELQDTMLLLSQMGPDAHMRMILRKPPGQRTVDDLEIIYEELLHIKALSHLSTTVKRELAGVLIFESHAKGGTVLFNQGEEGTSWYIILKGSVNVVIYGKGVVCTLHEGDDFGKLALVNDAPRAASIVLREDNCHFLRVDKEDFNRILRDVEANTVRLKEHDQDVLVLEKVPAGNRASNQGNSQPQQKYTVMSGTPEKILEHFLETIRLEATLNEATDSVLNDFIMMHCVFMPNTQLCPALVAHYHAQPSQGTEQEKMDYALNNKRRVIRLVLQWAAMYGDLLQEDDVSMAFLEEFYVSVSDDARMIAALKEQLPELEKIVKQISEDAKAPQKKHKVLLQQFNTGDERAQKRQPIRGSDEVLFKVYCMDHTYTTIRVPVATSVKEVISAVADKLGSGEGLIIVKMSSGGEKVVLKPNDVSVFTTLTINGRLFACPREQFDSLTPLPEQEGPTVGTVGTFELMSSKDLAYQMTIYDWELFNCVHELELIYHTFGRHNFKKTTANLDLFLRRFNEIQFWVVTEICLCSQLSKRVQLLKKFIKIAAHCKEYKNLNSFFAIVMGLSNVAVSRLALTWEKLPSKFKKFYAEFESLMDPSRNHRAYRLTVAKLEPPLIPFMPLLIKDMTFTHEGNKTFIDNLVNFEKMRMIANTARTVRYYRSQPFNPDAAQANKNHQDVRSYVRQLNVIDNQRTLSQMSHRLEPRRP
From the text: Principle Investigator: Xiaodong Cheng Ph.D.
The University of Texas Medical Branch, […], TX
In multi-cellular eukaryotic organisms, the effects of cAMP are transduced by two ubiquitously-expressed intracellular cAMP receptors, the classic protein kinase A/cAMP-dependent protein kinase (PKA/cAPK) and the more recently discovered exchange protein directly activated by cAMP/cAMP-regulated guanine nucleotide exchange factor (EPAC/cAMP-GEF). Both PKA and EPAC are ubiquitously expressed in all tissues, and an increase in intracellular cAMP levels will lead to the activation of both PKA and EPAC. Therefore, careful dissections of the individual role and relative contribution of EPAC and PKA within the overall cAMP signaling in various model systems are critical for further elucidating the mechanism of cAMP signaling. To date no EPAC-specific antagonists and agonist, as well as isoform-specific agonists have been reported, and developing EPAC-specific pharmacological probes to determine the physiological functions that EPAC play in the overall cAMP-mediated signaling remains a major challenge within the research field. Furthermore, identified regulators of EPAC may lead to new mechanism-based therapeutic strategies specifically targeting the EPAC / cAMP-signaling components as EPAC has been implicated to play important roles in major human pathological conditions such as diabetes, heart disease, and cancer.
This qHTS will be used to screen the Molecular Libraries Small Molecule Repository (MLSMR) as a concentration-titration series using the NCGC unique quantitative screening (qHTS) platform to find activators for EPAC1. In addition, this assay will also be used as a counterscreen for the EPAC2 qHTS. This fluorescent based assay is developed and validated for EPAC1 that measures exchange using EPAC effector Rap1 complex with BODIPY-GDP, a GDP analog with a tethered fluorophores. Activators are identified by monitoring the change in fluorescence signal as the exchanged free BODIPY-GDP has a reduced fluorescence compared to Rap1-bound BODIPY-GDP. Increase in signal (activation) is the desired outcome for the EPAC1 agonist while no activity in this assay is desired for the EPAC2 agonist counterscreen.
[1] de Rooij, J., Zwartkruis, F. J., Verheijen, M. H., Cool, R. H., Nijman, S. M., Wittinghofer, A., and Bos, J.L. (1998) Nature 396, 474-477.
Briefly, three uL of reagents (100 nM EPAC2, 250 nM RAP1B-BODIPY-GDP, 50 uM GDP) were dispensed into a 1536-well Greiner black solid-bottom medium binding assay plate. Controls and test compounds (23 nL) were transferred to the plate via a Kalypsys pin tool equipped with a 1536-pin array. The plates were centrifuged at 1,000 rpm for 15 seconds followed by 5 minute incubation at room temperature. The assay plates were read at 5 minute intervals for 30 minutes in the ViewLux plate reader using 480nm excitation and 540nm emission filters. The results were normalized to the agonist positive control of 6.5 mM cAMP.
% is set by controls: 0 for no effect and ±100 for the full control effect; potency is the fitted concentration of half-maximal effect.

`O=c1[nH]cc(N(CCCl)CCCl)c(=O)[nH]1` was tested, and the Potency was 100 µM (active).
In the case of `CC1=NCCc2c1[nH]c1cc(O)ccc21`, the Potency is reported as 100 µM (active).
`CC1=NN=C(c2ccc(N)cc2)c2cc3c(cc2C1)OCO3` was tested, and the Potency was 89.1 µM (active).
`CC(C)(C)c1cc(O)ccc1O` was tested, and the Potency was 56.2 µM (active).
For `O=C1OC2(c3cc(Br)c(O)cc3Oc3c2cc(Br)c(O)[c]3[Hg])c2ccccc21` (configuration not stated), the Potency was 3.98 µM (active).

Compared with `CN1CCCC2(CCN(C(=O)c3ccco3)CC2)C1`, `CN1CCC2(CC1)CCN(C(=O)c1ccco1)CC2` is higher in activation: 0.865% for the first, 1.62% for the second.

Going from `NCC(O)c1cccc(O)c1` (configuration not stated) to `O=S(=O)(O)c1cc(O)ccc1O`, the activation falls from -5.63% to -9.91%.

First: Nc1ccc(N=Nc2ccccc2)cc1
Second: CC1=NN=C(c2ccc(N)cc2)c2cc3c(cc2C1)OCO3
The activation of the first is higher: -19.5% for the first, -34.2% for the second.

First: CCN1C[C@]2(COC)CC[C@H](OC)[C@@]34C5C[C@@H]6[C@@H](OC)C[C@@]7(OCO[C@@]7([C@@H](O)C23)[C@@H]14)C5[C@H]6OC (some centres not stated)
Second: C[C@]12CCC3C(CC[C@H]4C[C@H](O)CC[C@]34C)[C@@H]1CC[C@@H]2C(=O)CO (some centres not stated)
The activation of the first is higher: -3.22% for the first, -7.64% for the second.

Going from `[O]=[Cd]` to `COc1cc(C[C@@H](C)N)c(OC)cc1C`, the activation falls from -0.16% to -5.23%.

First: O=C1/C(=C/c2ccc(N(CCCl)CCCl)cc2)Cc2ccccc21
Second: CCOC(=O)[C@]12Cc3c(cc(OC)c(OC)c3OC)[C@H]1N(Cc1ccccc1)C(=O)c1ccccc12
The activation of the first is higher: -1.94% for the first, -19.3% for the second.

Going from `C[C@H]1[C@@H]2Cc3ccc(O)cc3[C@@]1(C)CCN2C` to `CC(C)(C)c1cc(O)ccc1O`, the activation falls from -8.04% to -17%.

First: CC1(C)C(O)CC(=O)[C@]2(C)C1CC(=O)[C@]1(C)C2CC[C@@]2(C)C(c3ccoc3)OC(=O)C3O[C@@]321 (some centres not stated)
Second: CN1C2CC(OC(=O)C(CO)c3ccccc3)CC1C(O)C2 (configuration not stated)
The activation of the first is lower: -10.4% for the first, -0.713% for the second.

First: COc1ccc2[nH]cc(CCN(C(C)C)C(C)C)c2c1
Second: CC(C)C[C@H](NC(=O)[C@H](Cc1ccccc1)NC(=O)CNC(=O)[C@H](CO)NC(=O)[C@@H](N)Cc1ccc(O)cc1)C(=O)N[C@H](C(=O)O)[C@H](C)O
The activation of the first is lower: -8.55% for the first, 9.65% for the second.

Work on `c1cnc(N2CC3(CCNCC3)C2)nc1` yielded an activation of 2.58%.

For `COc1ccc2c3c([nH]c2c1)C(C)=NCC3`, the activation was 23% and -2.23% and 8.55%.
`Cc1cc(O)ccc1Cl` was tested, and the activation was -10.1% and -9.14%.
With `NC(N)=NCCCCCCCCCCN=C(N)N` the activation was -12% and 0.499%.
